PubChem BioAssay (NCATS)
Inconclusive results are not listed. Active and inactive are the calls of the source. Unless noted, calls follow the shape of the dose curve; as a rule, active = well fitted curve in the direction sought with a large enough effect; inconclusive = small, poorly fitted or top-dose-only effect, or another doubt; inactive = no such curve, though single readings can be large; an effect the other way counts as inactive or inconclusive.

How the values were obtained:
[1] = biological target: Endonuclease 4 (Escherichia coli (strain K12)) (UniProt P0A6C1); assay: Counterscreen for APE1 Inhibitors: qHTS Validation Assay for Inhibitors of Endonuclease IV (AID 1708); also: % is scaled to controls: 0 for no effect and ±100 for the full control effect
In short: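 Enzyme (2 nM) + compound, 15 min RT; add 50 nM TAMRA/BHQ-2 THF-site dsDNA; kinetic read ex525/em598, 3 reads/60 s; activity = read 3 − read 1. Buffer Tris pH 7.5, 50 mM NaCl, 2 mM MgCl2, DTT, Tween-20.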

[2] = qHTS for differential inhibitors of proliferation of Plasmodium falciparum line 3D7 (AID 1876);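 also: parasite growth measured after three days of culture; 0% = vehicle wells and -100% = reference inhibitor wells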
[3] = qHTS for differential inhibitors of proliferation of Plasmodium falciparum line D10 (AID 1877);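 also: parasites grown with compound for 72 h before DNA staining; plate controls were vehicle wells for no effect and reference inhibitor wells for full effect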
[4] = qHTS for differential inhibitors of proliferation of Plasmodium falciparum line Dd2 (AID 1882); details: Potency: Plasmodium falciparum Dd2 proliferation inhibition;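 also: series mostly up to about 29 µM; plate controls were DMSO vehicle for no effect and 0.29 µM artemisinin for full effect; nearly all actives have a fitted effect of over 65% in size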
In short: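 SYBR Green DNA fluorescence (ex 485, em 535 nm) after overnight lysis quantifies parasite growth; compound exposure lasted 72 h at 37 C on infected red cells at 2.5% hematocrit, 0.3% parasitemia (final). Artemisinin 0.29 uM and vehicle wells define normalization.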

[5] = qHTS for differential inhibitors of proliferation of Plasmodium falciparum line HB3 (AID 1886); details: Potency: Plasmodium falciparum HB3 proliferation inhibition;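 also: parasites grown with compound for 72 h before SYBR Green readout; plate controls were vehicle for no effect and reference inhibitor for full effect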
[6] = qHTS Assay for Modulators of Human Peripheral Myelin Protein 22 (PMP22) Expression/Activity (AID 1967; active = well fitted curve in the direction sought with a large enough effect in the signal ratio; the % refers to the signal ratio;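 also: 0% = untreated cells and 100% end not stated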)
In short: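 Mouse MSC80 Schwann cells carrying Pmp22 promoter–green click beetle luciferase plus EF-alpha–red luciferase control, dosed 24 h at 37 °C. Dual-filter luminescence, overlap-corrected; %Activity from green/red ratio normalised to untreated cells, concentration-response curves fitted.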

[7] = biological target: Ferritin light chain (Equus caballus) (UniProt P02791); assay: qHTS Validation Assay for Identification of Novel General Anesthetics (AID 2323); also: series mostly up to about 77 µM; % is scaled to controls: 0 for no effect and ±100 for the full control effect
Sequence of Ferritin light chain (Equus caballus) (P02791 2-175 limits assumed): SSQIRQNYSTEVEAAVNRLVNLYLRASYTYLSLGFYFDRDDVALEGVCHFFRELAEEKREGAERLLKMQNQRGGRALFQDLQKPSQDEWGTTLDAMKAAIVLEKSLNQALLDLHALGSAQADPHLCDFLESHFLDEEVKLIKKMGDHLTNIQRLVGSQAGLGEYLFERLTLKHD
In short: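 Horse-spleen apoferritin (10 uM) in PBS with 50% saturated 1-aminoanthracene; compounds pin-transferred, 10 min at room temperature. Fluorescence read at 380/535 nm, normalized to free 1-AMA and 1-AMA/apoferritin values; four-parameter Hill fit.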

[8] = biological target: ATP-dependent DNA helicase Q1 (Homo sapiens) (UniProt P46063); assay: qHTS Validation Assay for Inhibitors of RecQ-Like Dna Helicase 1 (RECQ1) (AID 2353);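 also: plate controls were DMSO vehicle for no effect and enzyme-free control for full effect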
Sequence of ATP-dependent DNA helicase Q1 (Homo sapiens) (P46063 whole entry, looked up): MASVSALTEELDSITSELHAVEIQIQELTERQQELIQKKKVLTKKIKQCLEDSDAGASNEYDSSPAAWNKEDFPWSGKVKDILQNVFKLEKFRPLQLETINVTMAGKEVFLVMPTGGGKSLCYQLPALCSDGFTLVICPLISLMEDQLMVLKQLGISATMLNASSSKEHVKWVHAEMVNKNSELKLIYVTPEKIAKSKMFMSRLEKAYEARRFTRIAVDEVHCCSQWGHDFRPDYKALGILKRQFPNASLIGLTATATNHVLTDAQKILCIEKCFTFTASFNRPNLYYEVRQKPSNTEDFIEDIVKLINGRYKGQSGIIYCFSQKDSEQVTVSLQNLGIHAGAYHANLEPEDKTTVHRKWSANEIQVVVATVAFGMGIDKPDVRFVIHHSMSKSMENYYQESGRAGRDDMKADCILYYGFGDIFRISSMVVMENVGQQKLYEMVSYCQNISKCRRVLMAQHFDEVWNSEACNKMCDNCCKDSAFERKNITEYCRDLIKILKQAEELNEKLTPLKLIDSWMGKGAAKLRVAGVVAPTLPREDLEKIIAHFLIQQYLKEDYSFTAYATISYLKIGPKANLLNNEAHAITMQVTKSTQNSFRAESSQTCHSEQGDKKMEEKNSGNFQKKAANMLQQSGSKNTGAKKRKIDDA
In short: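 RECQ1T1 50 nM; forked duplex (20 bp + 30-nt ss tails) 200 nM, ATP 2 mM final; pH 8.0, 2 mM MgCl2, 2.5 ug/ml poly(dI-dC); 15 min compound preincubation; discontinuous kinetic read over 2 h at RT.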

[9] = biological target: RecQ-like DNA helicase BLM (Homo sapiens) (UniProt P54132); assay: qHTS Validation Assay for Inhibitors of Bloom's syndrome helicase (BLM) (AID 2364);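 also: plate controls were DMSO vehicle for no effect and enzyme-free control for full effect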
Sequence of RecQ-like DNA helicase BLM (Homo sapiens) (P54132 whole entry, looked up): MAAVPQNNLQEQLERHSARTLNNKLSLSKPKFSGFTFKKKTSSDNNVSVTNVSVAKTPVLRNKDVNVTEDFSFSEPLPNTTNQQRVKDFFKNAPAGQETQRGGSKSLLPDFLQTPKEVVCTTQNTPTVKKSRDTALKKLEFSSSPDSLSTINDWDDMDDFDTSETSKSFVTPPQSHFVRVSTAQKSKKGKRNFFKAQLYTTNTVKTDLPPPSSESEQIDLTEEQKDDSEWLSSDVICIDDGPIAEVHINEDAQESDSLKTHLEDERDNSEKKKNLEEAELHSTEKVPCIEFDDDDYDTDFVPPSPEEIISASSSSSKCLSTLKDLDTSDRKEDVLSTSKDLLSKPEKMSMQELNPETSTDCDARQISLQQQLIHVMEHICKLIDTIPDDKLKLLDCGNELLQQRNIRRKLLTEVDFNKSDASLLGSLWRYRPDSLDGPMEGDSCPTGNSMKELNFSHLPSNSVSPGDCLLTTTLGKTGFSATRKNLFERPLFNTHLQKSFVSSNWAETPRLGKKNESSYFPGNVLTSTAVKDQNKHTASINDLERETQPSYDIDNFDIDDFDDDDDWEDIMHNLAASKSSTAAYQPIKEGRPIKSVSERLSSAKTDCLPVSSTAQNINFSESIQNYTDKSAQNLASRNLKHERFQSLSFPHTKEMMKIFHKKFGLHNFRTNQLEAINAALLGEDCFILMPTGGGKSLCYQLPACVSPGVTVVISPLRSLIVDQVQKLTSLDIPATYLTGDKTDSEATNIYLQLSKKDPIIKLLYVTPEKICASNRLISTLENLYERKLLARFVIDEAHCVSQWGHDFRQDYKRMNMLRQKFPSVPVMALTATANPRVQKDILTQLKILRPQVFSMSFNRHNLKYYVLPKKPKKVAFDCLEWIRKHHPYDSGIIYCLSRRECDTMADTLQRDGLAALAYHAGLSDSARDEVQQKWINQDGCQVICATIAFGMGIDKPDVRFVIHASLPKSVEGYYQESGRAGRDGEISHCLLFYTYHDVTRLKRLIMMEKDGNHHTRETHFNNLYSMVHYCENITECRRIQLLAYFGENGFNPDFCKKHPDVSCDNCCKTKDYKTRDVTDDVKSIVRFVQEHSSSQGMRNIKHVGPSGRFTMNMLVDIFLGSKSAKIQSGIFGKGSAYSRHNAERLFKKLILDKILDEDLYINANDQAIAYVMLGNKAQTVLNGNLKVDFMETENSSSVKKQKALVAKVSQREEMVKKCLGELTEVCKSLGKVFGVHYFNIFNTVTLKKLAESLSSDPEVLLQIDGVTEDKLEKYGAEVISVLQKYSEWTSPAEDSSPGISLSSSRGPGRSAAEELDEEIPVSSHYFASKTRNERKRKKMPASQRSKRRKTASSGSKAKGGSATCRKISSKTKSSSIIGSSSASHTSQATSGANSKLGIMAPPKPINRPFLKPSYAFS
In short: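 BLM 50 nM in 25 mM Tris-HCl pH 8.0, 5 mM NaCl, 2 mM MgCl2, 1 mM DTT, 0.01% Tween-20, 2.5 ug/ml poly(dI-dC); 15 min cpd preinc, RT. Start: 200 nM forked DNA + 2 mM ATP (final). TAMRA read, 2 reads 2 h apart.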

[10] = Validation screen for small molecules that induce DNA re-replication in MCF 10A normal breast cells (AID 463097); also: 0% is about no effect; nearly all actives have a fitted effect of over 60% in size
In short: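 MCF 10A cells exposed to compound 48 hr at 37 C, 5% CO2, then Hoechst-stained 40 min. Laser-scanning imaging of nuclear DNA content (405 nm ex, 500-530 nm em); re-replication scored as rise in nuclei with elevated fluorescence intensity.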

[11] = Quantitative high throughput screen for delayed death inhibitors of the malarial parasite plastid, 48 hour incubation (AID 488752); also: % is scaled to controls: 0 for no effect and ±100 for the full control effect; nearly all actives have a fitted effect of over 65% in size
In short: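 First, compound was pinned into RPMI 1640 medium containing 0.5% Albumax. Next, reporter-parasite-infected erythrocytes were added to 2% hematocrit and 0.1% parasitemia. After 48 h at 37 C under 5% CO2, luciferase detection reagent was added and luminescence read.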

[12] = biological target: M-phase phosphoprotein 8 (Homo sapiens) (UniProt Q99549); assay: qHTS Validation Assay for Inhibitors for MPP8 Chromodomain Interactions with Methylated Histone Tails (AID 488949); also: top concentration of the series differs between compounds; % is scaled to controls: 0 for no effect and ±100 for the full control effect; nearly all actives have a fitted effect of over 55% in size
In short: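 MPP8 (50 nM) was pre-bound to 50 nM biotinylated H3(1-18)K9me3 peptide in PBS pH 7.4 with 0.01% Tween-20. Compounds were then added for 30 min at room temperature, and complex disruption was read by AlphaScreen with streptavidin donor and nickel-chelate acceptor beads.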

[13] = biological target: Transient receptor potential cation channel subfamily V member 1 (Homo sapiens) (UniProt Q8NER1); assay: HTS Assay for Compounds that Act as Enhancers of the Vanilloid Receptor 1 (AID 488979); also: 0% is about no effect
Sequence of Transient receptor potential cation channel subfamily V member 1 (Homo sapiens) (Q8NER1 whole entry, looked up): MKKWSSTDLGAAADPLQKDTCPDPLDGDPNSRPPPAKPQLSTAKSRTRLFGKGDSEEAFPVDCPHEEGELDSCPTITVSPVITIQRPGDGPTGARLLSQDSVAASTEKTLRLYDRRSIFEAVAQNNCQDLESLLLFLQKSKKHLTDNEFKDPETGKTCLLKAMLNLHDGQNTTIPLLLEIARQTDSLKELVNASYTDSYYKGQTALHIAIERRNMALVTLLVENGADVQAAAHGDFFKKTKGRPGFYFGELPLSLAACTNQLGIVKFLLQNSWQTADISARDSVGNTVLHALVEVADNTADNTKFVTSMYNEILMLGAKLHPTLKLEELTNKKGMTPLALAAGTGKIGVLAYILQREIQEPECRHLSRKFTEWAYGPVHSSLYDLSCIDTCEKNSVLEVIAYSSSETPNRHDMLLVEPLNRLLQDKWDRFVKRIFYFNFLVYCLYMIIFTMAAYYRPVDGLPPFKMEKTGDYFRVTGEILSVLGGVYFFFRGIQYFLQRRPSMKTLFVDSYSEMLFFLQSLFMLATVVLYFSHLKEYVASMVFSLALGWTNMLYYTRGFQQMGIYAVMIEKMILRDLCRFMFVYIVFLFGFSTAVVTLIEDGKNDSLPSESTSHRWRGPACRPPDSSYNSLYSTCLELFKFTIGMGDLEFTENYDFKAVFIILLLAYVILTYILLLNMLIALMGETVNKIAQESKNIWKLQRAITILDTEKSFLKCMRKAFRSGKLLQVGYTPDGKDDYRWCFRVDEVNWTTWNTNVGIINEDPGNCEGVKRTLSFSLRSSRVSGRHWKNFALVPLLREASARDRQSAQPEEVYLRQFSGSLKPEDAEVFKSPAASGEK
In short: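 TRPV1-expressing cells loaded with Fluo-8 calcium dye; compounds added and calcium influx read kinetically for 3 min (agonist phase), then capsaicin at EC20 added and read 2 min more for enhancement. Fluorescence ex 480/em 520 nm.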

[14] = biological target: Thyrotropin receptor (Homo sapiens) (UniProt P16473); assay: qHTS Assay for Antagonists of the Thyroid Stimulating Hormone Receptor (AID 488980); also: series mostly up to about 58 µM; 0% is about no effect
Sequence of Thyrotropin receptor (Homo sapiens) (P16473 whole entry, looked up): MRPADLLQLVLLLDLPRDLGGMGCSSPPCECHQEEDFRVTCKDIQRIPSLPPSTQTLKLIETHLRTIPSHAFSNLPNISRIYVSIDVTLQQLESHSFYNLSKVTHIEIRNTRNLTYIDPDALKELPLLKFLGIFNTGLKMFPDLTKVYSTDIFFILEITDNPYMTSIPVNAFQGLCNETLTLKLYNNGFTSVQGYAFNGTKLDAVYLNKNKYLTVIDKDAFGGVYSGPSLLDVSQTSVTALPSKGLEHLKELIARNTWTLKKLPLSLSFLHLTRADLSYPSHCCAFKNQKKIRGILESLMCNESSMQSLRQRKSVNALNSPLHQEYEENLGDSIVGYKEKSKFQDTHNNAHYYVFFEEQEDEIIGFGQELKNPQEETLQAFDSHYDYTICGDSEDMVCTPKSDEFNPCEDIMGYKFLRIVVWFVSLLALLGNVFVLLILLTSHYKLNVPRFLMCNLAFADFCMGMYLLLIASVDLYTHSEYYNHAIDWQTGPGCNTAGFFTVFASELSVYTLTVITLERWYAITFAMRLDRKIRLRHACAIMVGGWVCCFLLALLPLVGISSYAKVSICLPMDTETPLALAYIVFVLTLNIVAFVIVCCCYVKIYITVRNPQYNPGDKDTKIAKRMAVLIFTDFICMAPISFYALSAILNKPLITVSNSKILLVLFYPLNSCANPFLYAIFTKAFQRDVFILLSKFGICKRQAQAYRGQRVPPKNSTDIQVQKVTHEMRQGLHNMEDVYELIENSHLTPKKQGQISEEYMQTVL
In short: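 TSHR-transfected HEK293 cells (2000/well) in HEPES-buffered HBSS with 70 uM RO 20-1724 were stimulated with 4 nM TSH (EC80, final) in the presence of compound. cAMP was measured by HTRF competition after lysis and 30 min at RT.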

[15] = biological target: Thyrotropin-releasing hormone receptor (Homo sapiens) (UniProt P34981); assay: qHTS for Small Molecule Agonists and Allosteric Enhancers of Human TRH Receptor: Validation Screen for Agonists (AID 493127;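 active = calcium activation more than 3 SD above the typical response in the agonist read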;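 also: intracellular calcium rise by fluo-8 fluorescence before TRH EC20 addition; 0% is about no effect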); details: TRH receptor agonist cell assay; at 2 µM; hits give high values
Sequence of Thyrotropin-releasing hormone receptor (Homo sapiens) (P34981 whole entry, looked up): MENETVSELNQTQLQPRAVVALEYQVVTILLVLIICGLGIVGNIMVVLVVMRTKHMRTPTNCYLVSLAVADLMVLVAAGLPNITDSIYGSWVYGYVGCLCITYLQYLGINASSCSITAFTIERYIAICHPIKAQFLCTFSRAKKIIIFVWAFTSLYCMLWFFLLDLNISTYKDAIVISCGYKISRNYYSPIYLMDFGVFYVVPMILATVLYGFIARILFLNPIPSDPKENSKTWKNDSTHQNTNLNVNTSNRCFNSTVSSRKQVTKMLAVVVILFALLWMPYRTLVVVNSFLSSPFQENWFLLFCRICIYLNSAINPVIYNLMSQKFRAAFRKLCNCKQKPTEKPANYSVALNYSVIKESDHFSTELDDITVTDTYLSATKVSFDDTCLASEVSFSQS
In short: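 Compounds are added by online pintool to dye-loaded TRHR cells while fluorescence is recorded every second. A rise in calcium signal during the agonist read marks activation; a later 10 nM TRH addition (EC20) serves the separate enhancer mode.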

[16] = biological target: Galactokinase (Homo sapiens) (UniProt P51570); assay: qHTS Validation Assay for Inhibitors of Human Galactokinase (GALK) (AID 493189); also: 0% is about no effect
Sequence of Galactokinase (Homo sapiens) (P51570 whole entry, looked up): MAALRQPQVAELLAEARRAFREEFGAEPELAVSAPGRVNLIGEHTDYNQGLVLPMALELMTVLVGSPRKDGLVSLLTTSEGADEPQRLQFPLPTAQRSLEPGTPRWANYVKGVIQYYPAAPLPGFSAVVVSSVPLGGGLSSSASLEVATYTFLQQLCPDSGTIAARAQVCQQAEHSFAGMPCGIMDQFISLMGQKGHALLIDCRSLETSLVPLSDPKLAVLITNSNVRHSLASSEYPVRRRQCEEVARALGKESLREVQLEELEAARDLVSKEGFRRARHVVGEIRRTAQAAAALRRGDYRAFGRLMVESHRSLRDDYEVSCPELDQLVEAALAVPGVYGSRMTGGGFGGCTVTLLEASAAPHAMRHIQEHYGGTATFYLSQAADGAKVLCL
In short: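 GALK (5 nM) with 35 uM ATP and 100 uM galactose in HEPES pH 8.0 with MgCl2, NaCl, DTT and BSA. Reaction ran 1 h at room temperature. Residual ATP read by Kinase-Glo Plus luminescence.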

[17] = Validation screen for small molecules that induce DNA re-replication in SW480 colon adenocarcinoma cells (AID 504364); also: 0% is about no effect
In short: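 Image-based qHTS: compounds were incubated with SW480 cells for 48 hr, nuclei stained with Hoechst, and per-nucleus fluorescence intensity scanned to flag cells with excess DNA content.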

[18] = biological target: DNA dC->dU-editing enzyme APOBEC-3G (Homo sapiens) (UniProt Q9HC16); assay: qHTS for inhibitors of Vif-A3G interactions: Validation (AID 588379); also: 0% is about no effect
Sequence of DNA dC->dU-editing enzyme APOBEC-3G (Homo sapiens) (Q9HC16 whole entry, looked up): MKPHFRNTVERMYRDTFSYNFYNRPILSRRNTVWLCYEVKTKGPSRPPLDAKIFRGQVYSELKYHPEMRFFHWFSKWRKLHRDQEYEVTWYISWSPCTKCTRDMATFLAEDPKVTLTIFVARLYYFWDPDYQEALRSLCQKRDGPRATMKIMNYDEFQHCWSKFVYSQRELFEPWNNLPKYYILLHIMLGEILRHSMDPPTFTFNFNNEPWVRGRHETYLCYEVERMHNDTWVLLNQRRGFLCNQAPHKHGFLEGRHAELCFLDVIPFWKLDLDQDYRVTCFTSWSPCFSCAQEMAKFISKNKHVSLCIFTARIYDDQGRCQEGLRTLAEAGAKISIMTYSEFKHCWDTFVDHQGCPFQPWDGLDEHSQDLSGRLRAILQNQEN
In short: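 Yellow fluorescence (Ex 488, Em 500-530) of Vif-coexpressing HeLa A3G-eYFP cells, scanned by Acumen cytometer, reports blocked A3G degradation. Cells plated at 700/well overnight at 37 deg C before compound addition, then a further overnight compound incubation at 37 deg C.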

[19] = tested on: Zika virus NS2B-NS3 protease; assay: Primary screen GU AMC qHTS for Zika virus inhibitors (AID 1347154);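 also: 0% = no-inhibitor control and -100% = no-enzyme control; nearly all actives have a fitted effect of over 70% in size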
In short: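 Unlinked Zika NS2B hydrophilic domain/NS3 protease domain noncovalent complex (25 nM final) in 10 mM Tris-HCl pH 8.0, 0.01% Tween 20, with AMC peptide substrate. Fluorescence (ex 340, em 450 nm) change over 15 min, room temperature; percent inhibition fitted to 4-parameter Hill equation.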

[20] = Confirmatory qHTS for small molecule stabilizers of the endoplasmic reticulum resident proteome: Secreted ER Calcium Modulated Protein (SERCaMP) assay (AID 1508628); also: series mostly up to about 76 µM; % is scaled to controls: 0 for no effect and ±100 for the full control effect; nearly all actives have a fitted effect of over 40% in size
In short: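 Reporter secretion upon ER calcium depletion (100 nM thapsigargin, 4 h, 37C) is measured as medium luminescence with coelenterazine, after 16 h compound pretreatment of SH-SY5Y-GLuc-SERCaMP cells; primary at three concentrations up to 38.3 uM, follow-up at 11 (up to 76.6 uM).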

CN1CCN(c2ccc3ccccc3n2)CC1
inactive: outcome [1] | Potency [2] | Potency [3] | Potency [4] | Potency [5] | outcome [6] | outcome [7] | Potency [8] | Potency [9] | Potency [10] | Potency [11] | Potency [12] | outcome [13] | outcome [14] | activation [15] 1.56% | outcome [16] | Potency [17] | Potency [18] | Potency [19] | Potency [20]
